Molecules are shown by their SMILES. Records with an inconclusive call do not appear. The source made the active and inactive calls. Calls follow the shape of the dose curve; as a rule, active = well fitted activation curve with a large enough effect; inconclusive = small, poorly fitted or top-dose-only effect; inactive = no such curve, though single readings can be large or run the other way.

Chain of Arylsulfatase A (Homo sapiens) (P15289 whole entry, looked up): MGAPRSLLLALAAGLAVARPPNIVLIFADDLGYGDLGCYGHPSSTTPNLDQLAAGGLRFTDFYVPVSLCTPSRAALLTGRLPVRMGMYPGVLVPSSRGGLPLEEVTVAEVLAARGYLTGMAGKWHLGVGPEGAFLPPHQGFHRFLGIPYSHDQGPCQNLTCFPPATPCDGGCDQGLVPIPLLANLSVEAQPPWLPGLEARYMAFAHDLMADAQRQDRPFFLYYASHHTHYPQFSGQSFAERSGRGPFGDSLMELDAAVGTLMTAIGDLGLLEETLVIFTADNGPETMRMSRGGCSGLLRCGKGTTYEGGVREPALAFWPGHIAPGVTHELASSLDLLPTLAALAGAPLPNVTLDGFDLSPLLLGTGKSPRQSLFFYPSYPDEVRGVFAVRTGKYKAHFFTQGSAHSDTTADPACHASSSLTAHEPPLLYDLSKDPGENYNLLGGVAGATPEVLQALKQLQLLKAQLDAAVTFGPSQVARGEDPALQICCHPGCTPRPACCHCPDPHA

The target in the experiment is Arylsulfatase A (Homo sapiens) (UniProt P15289). Nature of the experiment: qHTS screen for enhancers of Arylsulfatase A (ASA1): LOPAC Validation Assay (AID 720538). As to activity change, positive = activation: 0% is about no effect. Particulars: ASA enzyme activity, LOPAC qHTS enhancer assay; series mostly up to 57.5 µM; activity change, positive = activation: at the top concentration. The source says:
Lysosomal storage diseases (LSDs) are caused by genetic mutations in genes encoding proteins important for normal lysosomal function. In affected patients, symptoms are usually not manifested unless the mutations result in more than 90% reduction of enzymatic activity of a specific lysosomal enzyme. […] Small molecules could function as enzyme enhancement agents by binding to and stabilizing mutant misfolded proteins in the endoplasmic reticulum (ER), allowing them to evade the ER associated degradation (ERAD), and eventually reach the lysosome. Moreover, small molecules is hypothesized to be able to enhance the residual activity of deficient lysosomal enzyme by either interacting directly with the mutant enzyme or indirectly by acting in different cellular pathways; resulting to increased levels of the mutant and partially functional protein in the lysosomal compartment.
A cell based assay in 1536 well plate format was developed to evaluate activity of the lysosomal sulfatase ASA1 enzyme. ASA1 is deficient in metachromatic leukodystrophy (MLD), an LSD characterized by progressive neurodegeneration for which specific treatment is not available. Compounds that are active may therefore have some therapeutic application for this disease. This assay was used to validate the ASA1 qHTS using the Sigma LOPAC library. In this assay increase in signal = enhanced ASA1 activity. Activation is the desired outcome for this assay.
NIH Chemical Genomics Center [NCGC]
NIH Molecular Libraries Probe Centers Network [MLPCN]
Assay Submitter (PI): Gustavo Maegawa, Johns Hopkins University School of Medicine
[2] Gieselmann V, et al. Acta Paediatr Suppl. 2008; 97: 15-21
Four microliter (~8,000 cells/well) of SV40-transformed skin fibroblasts from an MLD patient (ASA-I179S) were seeded into a 1,536 solid white plate. Cells were left to adhere for 6 hrs, followed by addition of 23 nL of compounds. Cells were incubated with compounds for 48h at 37 degree C and 5% CO2. Four microliter of 1 mM pNCS substrate/lysis buffer (0.5mM pNCS final concentration) was added and incubated for 14h at room temperature. To stop the reaction, […] of 5 N of NaOH (1N NaOH final concentration) was then added and fluorescence was measured using the ViewLux plate reader (Ex=525 nm; Em=598 nm).
(Quantitative high-throughput screening tests each substance at several concentrations.)
Turning to `C[C@]12N[C@H](Cc3ccccc31)c1ccccc12`, the “activity change, positive = activation” value was -0.778% (inactive).
On to `NC1CC1c1ccccc1` (stereo not given), for which the result was inactive.
For `NC(N)=NOCCC(N)C(=O)O` (stereo not given), the outcome is “inactive; inhibitor; fitted 2.3934 uM”.
With `Cn1cnc(CCN)c1`, the result was inactive.
On to `C[N+]1(C)C2CCC1CC(OC(=O)C(CO)c1ccccc1)C2` (stereo not given), for which the “activity change, positive = activation” value is -3.91% (inactive).
Same read-out and setting: next, `COC(=O)[C@@H](N)CCCN=C(N)N[N+](=O)[O-]`: -38.2% (inactive).
Same read-out and setting: the result for `CCCCc1ccc(C(=O)O)nc1` reads 6.93% (inactive); that for `CC(Cc1ccc(O)cc1)NCC(O)c1cc(O)cc(O)c1` (stereo not given), -39.4% (inactive).
Consider `CN1C2CCC1CC(OC(=O)c1cc(Cl)cc(Cl)c1)C2` (stereo not given), for which the “activity change, positive = activation” value was -6.86% (inactive).
Still for that read-out and setting: the result for `O=C1CCCN1CC#CCN1CCCC1` reads 7.15% (inactive).
Same read-out and setting: the result for `NC(=NCCC[C@H](N)C(=O)O)N[N+](=O)[O-]` reads -21.9% (inactive); that for `CC(C)Oc1cccnc1N(C)C1CCN(Cc2ccccc2)CC1`, -40.8% (inactive).
Same read-out and setting: the result for `CC[C@@]1(O)C(=O)OCc2c1cc1n(c2=O)Cc2cc3ccccc3nc2-1` reads -36% (inactive); that for `Clc1cnc(Oc2ccc(Oc3ncc(Cl)cc3Cl)cc2)c(Cl)c1`, -8.92% (inactive).
Turning to `C/C=C(/C)C(=O)O[C@H]1C(C)=C2[C@H]([C@@H]1OC(=O)CCCCCCC)[C@@](C)(OC(C)=O)C[C@H](OC(=O)CCC)[C@@]1(O)[C@H]2OC(=O)[C@@]1(C)O`, the “activity change, positive = activation” value was -64.3% (inactive).
Turning to `CCCN1CCO[C@@H]2c3cc(O)ccc3OC[C@H]21`, the result was inactive.
Consider `C#CCOC(=O)C1=CCCN(C)C1`, for which the “activity change, positive = activation” value was -31.8% (inactive).
On the same count and under the same terms, the result for `CC(=O)[C@H]1CCC2C3CC[C@H]4C[C@H](O)CC[C@]4(C)C3CC[C@@]21C` (stereo not given in full) reads -7.62% (inactive); that for `CC[C@@H](C(N)=O)N1CCCC1=O`, 6.54% (inactive).
Take `CC(=O)NCCc1c[nH]c2ccccc12`: the “activity change, positive = activation” value is -11.7% (inactive).
Consider `c1ccc(CCCN2CCN(CCOC(c3ccccc3)c3ccccc3)CC2)cc1`, for which the result was inactive.
As to `NC1CCc2cc(O)c(O)cc2C1` (stereo not given), the “activity change, positive = activation” value was -6.76% (inactive).
Same read-out and setting: the result for `CNCCc1c[nH]c2ccc(O)cc12` reads -76.3% (inactive); that for `COc1ccc2c(c[n+](C)c3c4cc5c(cc4ccc23)OCO5)c1OC`, -50.5% (inactive).
With `NCCc1c[nH]c2ccc(O)cc12`, the outcome was “inactive; inhibitor; fitted 4.2562 uM”.
Regarding `C[C@@H](N)Cc1cnc[nH]1`, the “activity change, positive = activation” value was -30% (inactive).
For `O=C(O)CC[N+](=O)[O-]`, the outcome was inactive.
Still for that read-out and setting: next, `CS(=N)(=O)CC[C@H](N)C(=O)O` (stereo not given in full): “inactive”; `C=CCN1CC[C@]23CCCCC2[C@H]1Cc1ccc(O)cc13` (stereo not given in full): “inactive; inhibitor; fitted 0.0301 uM”; `CCCN(CCC)C1CCc2ccc(O)cc2C1` (stereo not given): “inactive; inhibitor; fitted 0.0338 uM”.
`CC1=NN=C(c2ccc(N)cc2)c2cc3c(cc2C1)OCO3`: the “activity change, positive = activation” value is -22.8% (inactive).
For the compound `C[C@]12CCC3C(CC[C@H]4C[C@H](O)CC[C@]34C)C1CC[C@@H]2C(=O)CO` (stereo not given in full), the outcome is “inactive; inhibitor; fitted 2.3934 uM”.
In the case of `Cc1nccc2c1[nH]c1ccccc12`, the “activity change, positive = activation” value is -5.02% (inactive).
Still for that read-out and setting: next, `S=C(NC1CCCCC1)N1CCC(c2cnc[nH]2)CC1`: -43.3% (inactive).
Take `CCCN(CCC)[C@@H]1CCc2ccc(O)cc2C1`: the “activity change, positive = activation” value was -4.05% (inactive).
For `NC(CP(=O)(O)O)C(=O)O` (stereo not given), the “activity change, positive = activation” value is -38.3% (inactive).
On the same count and under the same terms, next, `NC(=O)CN1CC(O)CC1=O` (stereo not given): -33.9% (inactive).
In the case of `O=C(O)[C@@H]1CCN1`, the “activity change, positive = activation” value was -2.38% (inactive).
Same read-out and setting: next, `C[N+]1(C)C2CC(OC(=O)[C@H](CO)c3ccccc3)CC1C1OC12` (stereo not given in full): -17.1% (inactive); `O=C(N[C@H]1CN2CCC1CC2)c1ccc(Cl)cc1`: -7.34% (inactive).

The record behind these values is PubChem BioAssay (NCATS).
